KAT2A inh = blocks human GCN5L2 histone acetyltransferase. Q92830. GCN5L2 HAT assay, ThioGlo1 CoA-SH fluorescence. Potency, µM (series often up to 58.9 µM), for the others: at the highest dose activity change, negative = inhibition, usual class: inhibitors. 0.21% of 390,000 active; also: % is scaled to controls: 0 for no effect and ±100 for the full control effect
Target sequence (Q92830 whole entry, looked up): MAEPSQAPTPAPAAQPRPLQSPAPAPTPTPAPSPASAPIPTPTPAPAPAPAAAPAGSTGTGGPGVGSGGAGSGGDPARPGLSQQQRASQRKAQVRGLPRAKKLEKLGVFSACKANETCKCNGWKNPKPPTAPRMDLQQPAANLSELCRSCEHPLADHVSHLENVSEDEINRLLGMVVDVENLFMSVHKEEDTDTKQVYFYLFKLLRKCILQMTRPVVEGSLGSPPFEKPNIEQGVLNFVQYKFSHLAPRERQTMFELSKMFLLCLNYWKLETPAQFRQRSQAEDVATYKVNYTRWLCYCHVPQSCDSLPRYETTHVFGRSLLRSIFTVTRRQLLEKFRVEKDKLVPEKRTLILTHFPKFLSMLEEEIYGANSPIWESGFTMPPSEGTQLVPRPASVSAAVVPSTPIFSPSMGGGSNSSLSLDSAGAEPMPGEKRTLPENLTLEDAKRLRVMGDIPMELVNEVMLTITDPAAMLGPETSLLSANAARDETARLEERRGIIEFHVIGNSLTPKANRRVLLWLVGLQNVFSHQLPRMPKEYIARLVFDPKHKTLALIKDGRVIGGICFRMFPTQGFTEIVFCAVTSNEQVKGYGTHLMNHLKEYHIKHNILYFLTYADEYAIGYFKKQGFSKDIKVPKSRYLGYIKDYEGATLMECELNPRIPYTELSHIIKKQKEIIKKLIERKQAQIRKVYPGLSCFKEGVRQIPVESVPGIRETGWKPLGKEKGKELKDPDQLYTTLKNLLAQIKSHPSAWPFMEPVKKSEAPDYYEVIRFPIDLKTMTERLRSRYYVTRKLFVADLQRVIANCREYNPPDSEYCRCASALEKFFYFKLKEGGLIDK
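Free CoA generated was detected with ThioGlo1 (50uM) fluorescence at Ex340nm/Em540nm, read immediately and after 20 min at room temperature. Enzyme, 20 nM in HEPES pH 7.5 buffer, saw compounds 15 min before adding 75uM H3(1-25) peptide and 70uM acetyl-CoA.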
Mito fusion act = mitochondrial division inhibition or fusion activation; S. cerevisiae fusion-defective mutant growth rescue, CellTiterGlo 48 h; Potency, µM (doses to about 46.1 µM), without a hit: at the highest dose growth rescue (activation), usual class: activators; 0.23% of 320,000 active; AID 485298; also: % of control where 0% means no effect; nearly all actives have a fitted effect of over 45% in size
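Compounds are tested for their ability to restore growth of mitochondrial fusion-defective yeast strains at non-permissive 37C in YPEG medium over 48 hours. Viability is quantified by luciferase luminescence.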
GLS inhibitor = inhibitors of human glutaminase (GLS); O94925; 0.21% of 410,000 active; GLS enzymatic activity, qHTS titration; AID 624170; Potency, µM (titrated, usually from 45.5 µM), for the others: top-dose activity change, negative = inhibition, actives largely listed as inhibitors; also: % is scaled to controls: 0 for no effect and ±100 for the full control effect
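Assay buffer: 45 mM KH2PO4 pH 8.2, 0.02% Tween-20. hKGA acts on L-glutamine (1 mM solution added); product glutamate is reported by an oxidase/peroxidase Amplex Red coupling, with fluorescence taken at baseline and 30 min.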
VDR inhibitor = vitamin D3 receptor (human) inhibition. P11473. VDR-SRC2-3 peptide fluorescence polarization, 2 h. Potency, µM, for the others: max response, negative = inhibition, actives largely listed as inhibitors. 0.93% of 400,000 active; also: % is scaled to controls: 0 for no effect and ±100 for the full control effect
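Measured by FP: displacement of SRC2-3 coactivator peptide from VDR by library compounds, following a two-hour ambient incubation.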
PLK1 PBD block = PLK1 (human) polo-box domain binding inhibition | Plk1 PBD binding of FITC phosphopeptide, fluorescence polarization | Potency, µM, without a hit: max response, negative = inhibition, hits mostly inhibitors | 2.8% of 360,000 active | AID 720504; also: series mostly up to about 57 µM; % is scaled to controls: 0 for no effect and ±100 for the full control effect; nearly all actives have a fitted effect of over 65% in size
PKM2 act = PKM2 (human) enzyme activation; P14618; purified PKM2, Kinase-Glo ATP luminescence, activation; response scale: 0% is enzyme alone, no compound; Potency, µM (series often up to 57.5 µM), for the others: at the highest dose activation, actives largely listed as activators; 0.34% of 260,000 active; AID 1631; also: % is scaled to controls: 0 for no effect and ±100 for the full control effect; nearly all actives have a fitted effect of over 55% in size
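Kinase-Glo luminescence reports ATP generated from ADP (0.1 mM) and PEP (0.5 mM) by purified hPK-M2 after 1 h at room temperature, pH 7.2 imidazole buffer; intermediate enzyme activity allows detecting inhibitors and activators.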
* marks the source's active call; other numbers are inactive results; ? = inconclusive; . = no result shown; [ ] = another dose, or the depositor's remark. Hits are enriched below; roughly 3.4% of the tested compounds scored in any of these assays. Calls follow the shape of the dose curve; as a rule, active = well fitted curve in the direction sought with a large enough effect; inconclusive = small, poorly fitted or top-dose-only effect, or another doubt; inactive = no such curve, though single readings can be large; an effect the other way counts as inactive or inconclusive. Potency is read from the fitted curve at half-maximal effect.

SMILES | KAT2A inh | Mito fusion act | GLS inhibitor | VDR inhibitor | PLK1 PBD block | PKM2 act
NCCC[C@@H](CC(=O)N[C@@H]1CCNC[C@H]1C(=O)N[C@H](CC(=O)N[C@@H](CCC(=O)O)CC(=O)O)Cc1c[nH]c2ccccc12)NC(=O)C[C@H](CO)NC(=O)[C@@H]1CNCC[C@H]1N | . | . | . | -1.1% | . | .
CNC(=O)[C@H]1O[C@@H](n2cnc3c(N)ncnc32)[C@H](O)[C@@H]1O | -0.9% | . | . | 3.2% | . | .
COc1ccc(C(=O)NCC(=O)O)cc1 | . | -2.2% | -0.4% | 6.8% | 1.6% | 1.1%
Cc1cc(NS(=O)(=O)c2ccc(Nc3nc(-c4sc(N)nc4C)cs3)cc2)no1 | -6.7% | 0.3% | ? | ? | 29.9µM* | 6.9%
COc1ccccc1CNCCS(=O)(=O)NCc1ccccc1OC | . | . | 3.7% | -7.9% | -11.2% | .
O=[N+]([O-])c1ccccc1CN1CCN(Cc2ccccn2)CC1 | -10.9% | 2.4% | 0.0% | 9.6% | 16.8µM* | -0.5%
CCOc1cc(C2CC(=O)NC(SCC)=C2C#N)ccc1O (stereo not given) | -6.9% | 0.5% | 14.1% | 3.8% | 0.9% | -5.4%
CCCCCOc1ccc(C2C(C(=O)c3ccc(C)o3)=C(O)C(=O)N2c2cc(C)on2)cc1 (stereo not given) | -8.6% | 6.3% | 0.8% | 70.8µM* | ? | .
O=C(CCCN1C(=O)c2ccccc2C1=O)Nc1nccs1 | -2.8% | 2.0% | 0.8% | 10.1% | -14.0% | -11.8%
Cc1ccc2cc(CN(Cc3ccco3)C(=O)c3ccco3)c3nnnn3c2c1 | -0.9% | 16.7% | -6.2% | -6.9% | -11.2% | 15.8µM*
NS(=O)(=O)c1ccc(NC(=S)N2CCN(C(=O)C3CCCO3)CC2)cc1 (stereo not given) | -0.9% | -3.0% | 6.3% | ? | 10.6µM* | 5.4%
NC(C(=O)O)C(O)c1ccc(O)c(O)c1 (stereo not given) | 14.1µM* | . | 31.3% | ? | . | .
CCCCn1c(N)c(N(Cc2ccccc2OC)C(=O)C(C)C)c(=O)[nH]c1=O | -18.8% | -0.2% | -3.8% | -9.9% | -2.6% | 2.4%
COCC(=O)OCC(=O)Nc1cc(C(C)(C)C)nn1-c1ccccc1 | -0.5% | -1.3% | 8.0% | 14.4% | -9.0% | -9.5%
Cc1ccc(C)c(NC(=O)C[n+]2ccccc2)c1 | -5.2% | -1.2% | -10.1% | 3.2% | -4.4% | -2.4%
CSc1ccc(CN2CCC(n3nccc3NC(=O)c3ccccc3C)CC2)cc1 | -6.8% | -11.3% | 4.2% | -21.3% | 29.9µM* | .
CCOC(=O)c1ccc(NC(=O)NCc2ccccn2)cc1 | -27.6% | 1.9% | 8.0% | 13.5% | -8.4% | -5.6%
CC(C)CCNC(=O)C(c1ccc(O)cc1)N(C(=O)C1COc2ccccc2O1)c1cccc(O)c1 (stereo not given) | -4.9% | 6.8% | 0.0% | 6.7% | 18.9µM* | 0.5%
COc1ccccc1-n1c(C)cc(/C=C2/C(=N)N3C(=NC2=O)SN=C3S(C)(=O)=O)c1C | -23.6% | 5.5% | 1.6% | -19.2% | ? | -1.1%
NS(=O)(=O)c1ccc(NC(=S)N2CCN(c3cccc(Cl)c3)CC2)cc1 | 1.7% | -4.9% | 3.2% | -25.7% | 16.8µM* | 6.0%
CSc1ccc(C(=S)N2CCN(Cc3ccccc3)CC2)cc1 | -4.0% | 4.2% | . | -18.9% | 21.2µM* | -3.4%
CCCCN(CC)c1nc(-c2ccncc2)nc2ccccc12 | -2.2% | 17.8µM* | 7.4% | -0.8% | 1.8% | -11.1%
C=CC1C(N2CCOCC2)C(C)(C)S1(=O)=O (stereo not given) | -4.0% | -0.4% | ? | -5.9% | 9.47µM* | -0.5%
CCc1ccc(CN2CCC(n3nccc3NC(=O)c3ccccc3Cl)CC2)cc1 | -22.1% | -10.4% | -9.9% | -23.3% | 2.3% | -2.6%
COC(=O)c1sc(-c2ccc(C(C)(C)C)cc2)cc1NC(=O)CSCC(=O)O | ? | 15.0% | 27.1% | -18.2% | ? | -4.7%
SMILES | KAT2A inh | Mito fusion act | GLS inhibitor | VDR inhibitor | PLK1 PBD block | PKM2 act
CCOc1ccc(Cl)cc1C1=CC(=O)C[C@H](c2ccc(OC)cc2)C1 | -9.2% | 35.5µM* | 3.6% | 10.5% | -0.8% | .
Cc1cc(C(=O)C(C)Cl)c(C)n1Cc1ccco1 (stereo not given) | -5.2% | 2.3% | 29.5% | -9.8% | 21.2µM* | 5.0%
CC(C)C(=O)Nc1cccc(C(=O)Nc2nnc(CC(C)(C)C)s2)c1 | 1.0% | . | -5.8% | -12.0% | . | .
C=CCSSSCC=C | 22.4µM* | . | -0.6% | 25.1µM* | . | .
COC(=O)N[C@@H](CCc1ccccc1)[C@]1(C(=O)OC)CCCC1=O | . | . | . | 5.3% | . | .
CCC(CC)C(=O)c1c[nH]c(C(=O)NCCc2ccccn2)c1 | -10.8% | 1.4% | 10.0% | 7.6% | 26.7µM* | -21.4%
CCCCCCCCCCCCCCCC(=O)NC(C)C | -11.0% | . | . | 4.5% | . | .
CC1CCN(C2CCN(S(=O)(=O)c3ccc(F)cc3)CC2)CC1 | ? | 8.9% | 10.1% | 2.4% | -4.6% | -0.4%
COc1cccc(/C=N/NC(=O)C(C)n2nnc3ccccc32)c1 (stereo not given) | -0.1% | -5.9% | ? | ? | 18.9µM* | -2.2%
COc1ccc(Cn2c(=O)c3c(nc(NCCO)n3C)n(C)c2=O)cc1 | 0.4% | 0.8% | -5.2% | 9.6% | -8.2% | 11.0%
Cc1ccc(C(C)(C)NC(=O)C2CCC(=O)N(CC3CCCCC3)C2)cc1 (stereo not given) | -6.0% | -3.0% | -0.9% | -25.4% | 26.7µM* | -1.1%
S=c1[nH]nc(COc2ccccc2)n1/N=C/c1ccncc1 | -3.6% | -2.1% | -0.8% | 4.2% | -14.0% | -32.0%
CCCC(C)c1nnc(NC(=O)C(=O)OCC)s1 (stereo not given) | -3.3% | -1.2% | -15.4% | ? | 10.6µM* | -3.6%
Cc1noc(C)c1S(=O)(=O)N1CCCN(C(=O)/C=C/c2ccccc2F)CC1 | -3.1% | 0.6% | 0.1% | -6.5% | -0.2% | .
CCc1cc(C(=O)N(C)CC(=O)Nc2c(Cl)cccc2Cl)sc1C | -4.5% | -3.0% | 6.6% | 0.7% | 0.7% | .
COc1ccc(Cl)cc1C(=O)Nc1ccc(Br)c(C)n1 | 1.6% | 3.5% | 0.0% | -15.3% | 23.8µM* | -1.8%
Cc1ccc(NS(=O)(=O)c2cccs2)nc1 | 2.0% | 3.7% | 1.5% | 4.8% | -14.7% | 21.8%
